# Assay results: PubChem BioAssay (NCATS)
# Records with an inconclusive call do not appear. Calls of active or inactive are those of the source. Calls follow the shape of the dose curve; as a rule, active = well fitted inhibition curve with a large enough effect; inconclusive = small, poorly fitted or top-dose-only effect; inactive = flat fitted curve, though single readings scatter.
# Target: Calcium and integrin-binding protein 1 (Homo sapiens) (UniProt Q99828)
# Assay: Primary qHTS for Identification of Calcium Integrin Binding Protein 1 (CIB1) Competitor (AID 1508620);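 also: GST tagged CIB1 binding a fluorescein labelled alphaIIb integrin peptide tracer; top concentration of the series differs between compounds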
# Conditions: CIB1-GST / FITC-alphaIIb peptide fluorescence polarization; series mostly up to 114 µM; activity change, negative = inhibition: at the top concentration
# Method in brief: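 Fluorescence polarization competition: CIB1-GST (1 uM final) preincubated with compound 15 min at room temperature, then FITC-labeled alphaIIb peptide (100 nM final) added for another 15 min. Polarization read at Ex 480/Em 540.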
# % is scaled to controls: 0 for no effect and ±100 for the full control effect.
# Chain of Calcium and integrin-binding protein 1 (Homo sapiens) (Q99828 whole entry, looked up): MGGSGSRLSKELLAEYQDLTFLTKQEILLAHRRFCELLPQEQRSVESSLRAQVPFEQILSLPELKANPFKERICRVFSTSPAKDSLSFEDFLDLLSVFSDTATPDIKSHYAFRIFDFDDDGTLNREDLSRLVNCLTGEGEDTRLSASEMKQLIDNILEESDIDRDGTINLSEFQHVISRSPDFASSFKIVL
row,Structure (SMILES),"activity change, negative = inhibition"
1,Cc1ccc(-c2nc3ccccc3[nH]2)cc1NC(=O)c1ccc(-c2cccc(Cl)c2)o1,-2.94% (inactive)
2,N#Cc1c(-c2ccc3ccccc3c2)no[n+]1[O-],-0.682% (inactive)
3,N#CN1CCC(NS(=O)(=O)c2cccc(C(F)(F)F)c2)CC1,-1.66% (inactive)
4,FC1(F)Oc2ccc(-c3ccc4ncnc(NCc5cccs5)c4c3)cc2O1,4.67% (inactive)
5,O=C1CCCC2=C1C(c1[nH]ncc1Cl)N=C(Nc1nc3ccc(Cl)cc3o1)N2 (centres undefined),-5.23% (inactive)
6,CCOC(=O)c1ccoc1-c1ccc2ncnc(NCc3ccc(C)o3)c2c1,0.643% (inactive)
7,COc1ccc(NC(=O)c2ccc(-c3nc4ccccc4[nH]3)cc2)cc1OC,6.3% (inactive)
8,O=C1CCc2cc(S(=O)(=O)Nc3ccc(F)cc3)ccc2N1,8.76% (inactive)
9,Nc1cc(-c2nc(Nc3ccc(F)c(F)c3)c3ccccc3n2)ccn1,5.26% (inactive)
10,O=S(=O)(c1ccsc1)N1CCN(c2nc(-c3cccs3)nc3ccccc23)CC1,1.91% (inactive)
11,O=C(c1cccs1)c1nonc1C(=O)c1cccs1,-1.44% (inactive)
12,CC(C)(C)c1ccc(Nc2nc(C#N)nc(NC3CCCC3)n2)cc1,3.45% (inactive)
13,Cc1ccc(NS(=O)(=O)c2ccc(Cl)cc2)cc1C,2.26% (inactive)
14,O=C(Nc1ccc(-n2cncn2)c(C(F)(F)F)c1)Nc1nnc(-c2ccncc2)s1,9.14% (inactive)
15,O=C1c2ccccc2C(=O)N1C1CCCCC1,-0.478% (inactive)
16,O=C(OCC#CCSc1nnc(-c2cccs2)o1)c1ccc(F)cc1,2.34% (inactive)
17,Nc1c(-c2ccncc2)cc[nH]c1=O,-16.6% (inactive)
18,CC(=O)Nc1sc2c(c1-c1ccc3nc[nH]c3c1)CCNC2,8.24% (inactive)
19,COc1ccc(C2Nc3ccccc3C(=O)N2Cc2ccccc2)cc1OCc1ccc(NC(C)=O)cc1 (centres undefined),1.35% (inactive)
20,COc1cc(-c2no[n+]([O-])c2C#N)cc(OC)c1OC,1.22% (inactive)

row,Structure (SMILES),"activity change, negative = inhibition"
1,Oc1ccc(CNc2ccc3ccccc3n2)c2cccnc12,-3.86% (inactive)
2,O=C(Nc1ncc(Cc2ccc(C(F)(F)F)cc2)s1)c1ccc(-c2ccc([N+](=O)[O-])cc2)o1,-6.22% (inactive)
3,C(=C/c1cccs1)/c1ccncc1,-0.322% (inactive)
4,Cc1ccc(OCCn2c(CCNC(=O)c3ccc4cc[nH]c4c3)nc3ccccc32)cc1,4.86% (inactive)
5,C=CCSc1nnc(-c2cccc3ccccc23)o1,5.96% (inactive)
6,CNc1sc(-c2cccc3ccccc23)nc1C(=O)OC,-6.81% (inactive)
7,O=S(=O)(Nc1nc(-c2ccccc2C(F)(F)F)nc2ccccc12)c1ccc(Br)cc1,6.69% (inactive)
8,O=C(O)c1cc(Br)c(O)c2ncccc12,-11.2% (inactive)
9,N#CC1=C(NC=NCc2ccccc2)Oc2ccc3ccccc3c2C1c1ccccc1 (centres undefined),13.6% (inactive)
10,Fc1cccc(CNc2ncnc3ccc(-c4cccnc4)cc23)c1,0.499% (inactive)
11,CCn1cnc2c(Nc3ccc(Cc4cccnc4)cc3)nc(C#N)nc21,1.29% (inactive)
12,O=C(Cn1cc(CNCc2ccccc2)nn1)Nc1cc(C(F)(F)F)ccc1Cl,4.52% (inactive)
13,COc1ccc([C@H]2[C@H](c3ccccc3)C(=O)N2Cc2ccccc2)cc1COc1ccc(NC(C)=O)cc1,3.2% (inactive)
14,COc1ccc(C2=Nn3c(nnc3-c3cccc(OC)c3OC)SC2)cc1OC,2.48% (inactive)
15,CC(=O)Nc1sc2c(c1-c1ccc3c(c1)OCCCO3)CCNC2,-6.49% (inactive)
16,Cc1ccccc1C(=O)N1CCc2cc(-c3nc(NC(=O)Cc4ccc5ccccc5c4)sc3C)ccc21,1.06% (inactive)
17,O=C(Nc1cc(Cc2ccccc2)ccn1)c1ccc(-c2cccc([N+](=O)[O-])c2)o1,-0.493% (inactive)
18,COc1ccc2cc3cc(C(=O)Nc4ccc(F)cc4)sc3nc2c1,1.5% (inactive)
19,O=C(O)c1ccc(S(=O)(=O)N[C@H](Cc2c[nH]c3ccccc23)C(=O)O)cc1,-3.28% (inactive)
